An excerpt weighted towards active compounds, which were near 3.5% of everything screened.
FBW7 act: human FBW7 E3 ligase activation, primary screen; Q969H0; AlphaScreen FBW7–phospho-cyclin E peptide binding, activator screen; normalized activity (activation), % at 26.1 µM; 650,000 compounds, 0.13% hits; in the data active = normalized activity above about 1.9%;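 also: purified mutant Fbw7 with reduced substrate affinity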
GPR151 activ: human GPR151 activation; Q8TDV0; PathHunter beta-arrestin GPR151 cells, luminescence; activation, % at 11.2 µM; 650,000 compounds, 1% hits; in the data active = activation above about 4.9%
Target sequence (Q8TDV0 whole entry, looked up): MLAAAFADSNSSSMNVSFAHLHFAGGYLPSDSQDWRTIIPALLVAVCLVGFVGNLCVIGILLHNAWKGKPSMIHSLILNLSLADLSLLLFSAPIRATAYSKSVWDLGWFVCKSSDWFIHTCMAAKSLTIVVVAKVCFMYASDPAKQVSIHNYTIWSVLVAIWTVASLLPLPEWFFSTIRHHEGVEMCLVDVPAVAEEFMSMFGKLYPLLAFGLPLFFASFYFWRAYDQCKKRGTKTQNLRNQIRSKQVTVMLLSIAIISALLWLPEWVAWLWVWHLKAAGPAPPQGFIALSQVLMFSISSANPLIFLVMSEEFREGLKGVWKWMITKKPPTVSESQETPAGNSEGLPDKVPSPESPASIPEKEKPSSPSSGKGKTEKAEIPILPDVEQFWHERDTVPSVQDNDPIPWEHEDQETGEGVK
MITF primary: human MITF inhibition, primary screen | AlphaScreen MITF homodimerization, bead proximity signal | inhibition, % at 2.6 µM | 650,000 compounds, 0.91% hits | AID 1259374; in the data active = inhibition above about 50%
TEAD-YAP block: TEAD-YAP interaction inhibition. 640,000 compounds, 1.4% hits. inhibition, % at 9.12 µM. HEK-TIYL cells, TEAD-Gal4/YAP UAS-luciferase luminescence; in the data active = inhibition above about 32%
Numbers stand for hits; i = inactive; ! = repeats disagree.

SMILES	FBW7 act	GPR151 activ	MITF primary	TEAD-YAP block
Oc1ccc(-c2cnn3ccc(NCc4cccnc4)nc23)cc1	i	i	i	34.7
COc1ccc(C2Nc3ccccc3C(=O)N2c2ccc(C)cc2)cc1 (stereo not drawn)	i	i	i	i
NC(=S)N/N=C1/C(=O)c2cccc3cccc1c23	i	i	i	i
CCN1CCN(c2ncnc3c2cnn3-c2ccc(Cl)cc2)CC1	i	i	i	i
COCC(C)n1c(C)cc(C(=O)COC(=O)c2ccc(C#N)cc2)c1C (stereo not drawn)	i	i	i	i
S=c1[nH]ncn1/N=C/c1ccc(N2CCOCC2)cc1	i	i	i	73
CC(C)(C)c1ccc(C(=O)Nn2c(-c3ccncc3)nc3ccccc3c2=O)cc1	i	i	i	i
COC(=O)c1ccc(NC(=O)CC2C(=O)N(c3ccc(C)cc3)C(=O)N2C2CCCC2)cc1 (stereo not drawn)	i	i	i	i
c1ccc2c(c1)n(CCN1CCCCC1)c1ncnn21	i	i	i	i
COc1cc(C(=O)Nc2ccc3c4c(cccc24)CC3)cc(OC)c1OC	i	i	i	52.8
O=[N+]([O-])c1ccc(S(=O)(=O)N2CCN(S(=O)(=O)N3CCOCC3)CC2)cc1	i	i	i	i
Cc1ccc(NC(=O)c2ccc(OCC(=O)Nc3ccccc3)cc2)cc1	i	i	i	i
c1ccc(N2CCN(Cc3nnnn3Cc3cccs3)CC2)cc1	i	i	i	i
O=C(N[C@@H]1CCN(C(=O)c2ccc3[nH]ncc3c2)C1)c1ccc(Br)cc1	i	i	i	i
Cc1ccc2[nH]c3nc(N/N=C/c4ccc(O)cc4O)nnc3c2c1	i	i	i	63.3
COc1ccc(-c2cc(NCCc3ccc(O)cc3)ncn2)cn1	i	i	i	i
O=C(c1ccn(-c2ccnc(Nc3ccc(N4CCOCC4)cc3)c2)n1)N1CCC(O)CC1	i	i	i	60
O=C(N/N=C/c1c(O)ccc2ccccc12)c1[nH]ncc1Br	i	i	i	42
COc1ccc(C(=O)N2CCN(C)CC2)cc1I	i	i	i	i
CC(c1ccco1)N(C(=O)c1ccc(N2CCOCC2)c([N+](=O)[O-])c1)c1ccccn1 (stereo not drawn)	i	i	i	i
COc1ccccc1Nc1nc(-c2ccncc2)cs1	i	i	i	i
Cc1csc2nc(-c3ccc(NS(=O)(=O)N(C)C)cc3)cn12	i	i	i	i
O=C(NNC(=O)c1cccc(Br)c1)C(=O)N1CCCC1	i	i	i	i
CCC(=O)N1CCCc2ccc(NC(=O)NCc3cccc4ccccc34)cc21	14.4	i	i	i
COc1cc(/C=N/NC(=O)c2ccccc2NC(=O)c2ccc([N+](=O)[O-])cc2)ccc1O	i	i	i	72
SMILES	FBW7 act	GPR151 activ	MITF primary	TEAD-YAP block
Cc1ccc(NC(=O)CN2C(=O)CSCC2=O)c(C)c1	i	i	i	i
Cc1ccccc1CNC(=O)CN(C)c1nnc(N2CCCC2=O)s1	i	i	i	i
COc1ccc(CCNc2nc(Nc3cccnc3)nc3c2ncn3-c2ccsc2)cc1	i	i	i	65
O=C(Cn1cncn1)N/N=C/c1ccc(F)cc1	i	i	i	i
CCCCN(C)c1nnc(NC(=O)Nc2cc(OC)c(OC)c(OC)c2)s1	i	i	i	56
CCN(CC)c1ccc2c(c1)OC(N)=C(C#N)C2c1cccc(F)c1 (stereo not drawn)	i	i	i	68
Cc1ccc(Oc2ncnc3c2cnn3-c2ccccc2)cc1	i	i	i	51
CC/C(C)=N/NC(=O)c1n[nH]c2c1CCC2	i	i	i	43
COC(=O)C(C)NC(=O)C(Cc1c[nH]c2ccccc12)NC(C)=O (stereo not drawn)	i	i	i	i
Cc1ccc(/C=C2\SC(N3CCOCC3)=NC2=O)cc1	i	i	i	i
CCN1/C(=C/c2cccc[n+]2C)Sc2ccccc21	i	i	i	46.5
COc1ccc(C(=O)N=c2nc3ccccn3s2)cc1	i	i	i	70
COc1ccc(NC(=O)NC(=O)c2c(Cl)ccc(Cl)c2OC)cc1	i	i	i	38
COc1cc(Nc2ccn3ncc(-c4ccccc4Cl)c3n2)cc(OC)c1OC	i	i	i	36.0
CC(C)n1cnc2c(Nc3ccccc3)nc(-c3cccc(N)c3)nc21	i	i	i	i
CCOC(=O)c1cn2nc(N3CCCCC3)ccc2n1	i	i	i	42.9
COc1ccc2c(c1)CC(C(=O)Nc1ccc(-c3cn[nH]c3)cc1OCCC(C)C)CO2 (stereo not drawn)	i	i	i	i
Cc1cc(C)c(C(=O)N2CCC(=O)N(Cc3cn4cccc(C)c4n3)CC2)[nH]1	i	i	i	i
COc1cc(C(=O)Nc2ccc3c(c2)Nc2ccccc2CC3)cc(OC)c1OC	i	i	i	62
O=C(Nc1ccc(Cl)c(Cl)c1)c1cc2nc(-c3ccc4c(c3)OCO4)cc(C(F)(F)F)n2n1	i	i	i	i
CC(=O)Nc1cc(F)cc(-c2ccnc(Nc3ccc(-n4nc(C)nc4C)cc3)n2)c1	i	i	i	45.1
O=C(c1ccc(F)cc1)N(Cc1ccc(Br)cc1)c1ccc(I)cc1	i	i	i	i
Cc1[nH]n(-c2ccccc2)c(=O)c1/C=N/Nc1nnc(C)c(=O)[nH]1	i	i	101	i
CCCNC(CC(=O)Nc1ccc(OC)cc1)C(=O)O (stereo not drawn)	i	i	i	i
COC(=O)c1ccccc1NC(=O)CSc1nnc(NC2CCCCC2)s1	i	i	i	39.7
SMILES	FBW7 act	GPR151 activ	MITF primary	TEAD-YAP block
OC1CCN(c2ccc(Nc3nccc(-c4cncc(N5CCOCC5)c4)n3)cc2)CC1	i	i	i	61.5
N/C(=N\OC(=O)c1cc(Cl)ccc1Cl)c1ccccn1	i	i	i	44
OC(CNCC1CCCCC1)COc1ccccc1 (stereo not drawn)	i	i	i	i
O=C1CC(C(=O)Nc2ccc(-c3cn[nH]c3)cc2)Cc2ccccc21 (stereo not drawn)	i	i	i	34.5
CCOC(=O)C(C#N)C1(O)C(=O)c2ccccc2C1=O (stereo not drawn)	i	i	57	i
NNC(=O)c1c(N)n(-c2ccc3ccccc3c2)c2nc3ccccc3nc12	i	i	i	47
COc1ccc(C(=O)Nc2cc(C(=O)NCCC3=CCCCC3)ccc2N2CC3CC(C2)c2cccc(=O)n2C3)cc1 (stereo not drawn)	i	i	i	i
O=C(NC1CCCCC1)c1ccc(CSc2ccc(Cl)cc2)cc1	i	i	i	i
